ChEMBL document CHEMBL1157539, “Thousands of chemical starting points for antimalarial lead identification” (Nature, 2010)

What was measured:
Assay type in all cases: functional
Plasmodium falciparum [1] = experiment: GSK_TCMDC: Inhibition of Plasmodium falciparum 3D7 in whole red blood cells, using parasite LDH activity as an index of growth. Test compounds present at 2uM
Plasmodium falciparum [2] = experiment: GSK_TCMDC: Inhibition of Plasmodium falciparum Dd2 in whole red blood cells, using parasite LDH activity as an index of growth. Test compounds present at 2uM
HepG2 = experiment: GSK_TCMDC: Percent inhibition of human HepG2 cell line. Test compounds present at 10uM.

SMILES | Inhibition (Plasmodium falciparum [1]) | Inhibition (Plasmodium falciparum [2]) | Inhibition (HepG2)
CS(=O)(=O)c1ccc2c(c1)CCN(CCC1CCC(NC(=O)C(=Cc3ccc(Cl)cc3Cl)c3ccc(-c4ccccc4)cc3)CC1)CC2 (configuration not stated) | 81% | 16% | 33%
CC(C)(CNCc1cccc(Oc2ccccc2)c1)c1nc(-c2ccnc(N)n2)c(-c2ccc(Cl)c(O)c2)[nH]1.Cl | 97% | 99% | 28%
CC[C@H](C)CNC(=O)c1ccnc(-c2cccc(CN(C)C3CCN(C)CC3)c2)c1.O=C(O)C(F)(F)F | 100% | 33% | 0%
O=C(Cn1c(SCc2cccc(F)c2F)cc(=O)c2ccccc21)N(CCn1ccnc1)Cc1ccc(-c2ccc(C(F)(F)F)cc2)cc1 | 100% | 94% | 20%
CC(C)N(Cc1cnc(N)c(C#N)n1)c1ccc(Cl)c(Cl)c1 | 97% | 63% | 0%
CCN(c1ccccc1)S(=O)(=O)c1ccc(OC)c(NC(=O)c2cccc(C(F)(F)F)c2)c1 | 90% | 70% | 9%
Cc1cc(N(C)C)nc(Nc2ccc(NC(=O)COc3ccccc3)cc2)n1 | 100% | 67% | 15%
COc1ccc2nc3cc(Cl)ccc3c(NCCCCNc3c4ccc(Cl)cc4nc4ccc(OC)cc34)c2c1 | 99% | 99% | 20%
CCCCCCNC(=O)C1Cc2c([nH]c3cc(Cl)ccc23)C2(CCN(CCC)CC2)N1 (configuration not stated) | 92% | 18% | 8%
Nc1nc(N)c2c(Cl)c(CNc3cccc(C(=O)O)c3)ccc2n1 | 93% | 97% | 69%
CCc1cc2c(cc1OCCN(C)C)N(C(=O)Nc1ccc(-c3ccncc3)c(Cl)c1)CC2 | 95% | 7% | 18%
CCc1ccc(C2=Nn3c(nnc3-c3cccs3)SC2)cc1 | 93% | 20% | 9%
COc1ccc(NC(=O)Nc2nc3ccccc3s2)cc1N1CCN(C)CC1 | 95% | 22% | 6%
COc1ccc(Cl)cc1N1CCN(CCCNC(=O)c2ccc(-c3nc4ccc(C(F)(F)F)cc4[nH]3)c(C)c2)CC1 | 95% | 14% | 6%
Nc1nc(N)c2c(ccc3nn(C4CCCC4)cc32)n1 | 97% | 3% | 44%
O=C(Cc1ccc(-n2cnnn2)cc1)N(Cc1cncn1Cc1cccc(C(F)(F)F)c1)CC1CC1 | 86% | 0% | 0%
CCN(CC)CCCOc1ccc(Nc2nccc(-c3c(-c4cccc(NC(=O)c5c(F)cccc5F)c4)nn4ccccc34)n2)cc1F | 100% | 99% | 86%
CN1CCN(c2cc3c(cc2Cl)CCN3C(=O)Cc2ccc(Cl)c(NC(=O)Nc3cccc([N+](=O)[O-])c3)c2)CC1 | 99% | 51% | 0%
CC(C)c1ccc(NC(=O)c2ccc(C(=O)NC3CCN(Cc4ccccc4)CC3)cc2)cc1.O=C(O)C(F)(F)F | 88% | 7% | 30%
CC(C)(C)C(=O)Oc1ccc(CC2NCCc3cc(OC(=O)C(C)(C)C)c(OC(=O)C(C)(C)C)cc32)cc1OC(=O)C(C)(C)C (configuration not stated) | 97% | 96% | 3%

SMILES | Inhibition (Plasmodium falciparum [1]) | Inhibition (Plasmodium falciparum [2]) | Inhibition (HepG2)
O=C(Nc1cccc(CN2CCCN(Cc3cccc(Cl)c3)CC2)c1)c1ccc(Cl)c(Cl)c1.O=C(O)C(F)(F)F | 89% | 17% | 18%
Fc1ccc2[nH]c(-c3ccc(-c4cccc(CN5CCN(CCN6CCOCC6)CC5)c4)cc3)nc2c1.O=C(O)C(F)(F)F | 100% | 100% | 35%
COc1c(C2CCN(CCCCNC(=O)c3ccc(-c4ccc(Cl)cc4)c(O)c3)CC2)ccc2c1CCCC2 | 100% | 99% | 91%
OC(CNCc1ccccc1OCc1ccccc1)c1cccc(Cl)c1 (configuration not stated) | 100% | 100% | 0%
COc1ccccc1C1CCN(C2CCC(NC(=O)/C=C/c3cc(C(F)(F)F)ccc3F)CC2)CC1 (configuration not stated) | 97% | 32% | 39%
NCCCCNc1cc(-c2ccnc(Nc3cccc(Cl)c3)n2)ccn1 | 94% | 91% | 46%
Cc1cc(OCC2CCN(c3ncc(C(=O)NC4CC4)cc3Cl)CC2)ccc1F | 96% | 96% | 16%
CN(C)CCCNc1ncnc2c1[nH]c1ccc(Cl)cc12 | 99% | 3% | 2%
CC(C)CCCC(C)(C)NC[C@@H](O)[C@H](Cc1ccccc1)NC(=O)c1cccc(CCC2CC2)c1 | 98% | 52% | 100%
CCOc1cccc(C(=O)Nc2ccc(-c3nc4ccccc4[nH]3)cc2)c1 | 96% | 30% | 40%
O=C(Nc1cccc(C(F)(F)F)c1)c1ccc(S(=O)(=O)NCC2CCN(CC3CCCCC3)CC2)cc1.O=C(O)C(F)(F)F | 100% | 49% | 24%
CC(C)c1cn2c3c(cc(C(=O)N[C@@H](Cc4ccccc4)[C@H](O)CNC4CCCCC4)cc13)N(C)S(=O)(=O)CC2.O=CO | 98% | 99% | 9%
CCOc1ccc(OCC)c(N2CCN(CCCCNC(=O)c3ccc(NC(=O)c4ccc(Cl)cc4)cc3)CC2)c1 | 97% | 40% | 13%
COC(=O)c1ccc2nc(-c3cc(OC)c(O)c(C(=O)NC4CCN(Cc5ccccc5)CC4)c3)[nH]c2c1 | 85% | 0% | 8%
COc1ccc2ccccc2c1C=NNc1ccnc2cc(Cl)ccc12 | 100% | 94% | 20%
Cc1cc2ccccc2c(CON2C(=N)N=C(N)NC2(C)C)c1C.Cl | 93% | 31% | 65%
O=[N+]([O-])c1ccc(C2=NN(S(=O)(=O)c3c(Cl)cc(Cl)cc3Cl)CCCC2)cc1 | 99% | 98% | 5%
Cl.O=C(Nc1ccccc1)c1cccc(Nc2nccc(Nc3ccc(Oc4ccccc4)cc3)n2)c1 | 98% | 11% | 6%
CCNc1cc(C)nc(Nc2ccc(NC(=O)C3CCCC3)cc2)n1 | 99% | 69% | 13%
CN1CCN(CCCN(Cc2cccc(-c3ccc(CNCc4ccc5c(c4)OCO5)cc3)c2)C(=O)Nc2ccccc2)CC1.O=C(O)C(F)(F)F | 98% | 69% | 39%

SMILES | Inhibition (Plasmodium falciparum [1]) | Inhibition (Plasmodium falciparum [2]) | Inhibition (HepG2)
O=C(Nc1cccc(C(F)(F)F)c1)Nc1nc2ccc([N+](=O)[O-])cc2s1 | 100% | 76% | 81%
CN(C)CC(O)C(c1ccccc1)c1ccc(Cl)cc1.O=C(O)CCC(=O)O (configuration not stated) | 99% | 4% | 4%
CCOC(=O)CNC(=O)N(CCN(Cc1ccccc1)C(=O)NCC(=O)OCC)Cc1ccccc1 | 98% | 0% | 9%
COc1ccc2[nH]ccc(=NN=Cc3ccccc3Cl)c2c1 | 100% | 99% | 29%
O=C(/C=C/c1ccc(Cl)c(Cl)c1)NCCCCCN1CCC(NC(=O)Nc2ccc(F)cc2F)CC1 | 100% | 23% | 14%
COc1cccc(CNC(=O)c2ccnc(-c3ccc(CNCCOc4ccccc4)cc3)c2)c1.O=C(O)C(F)(F)F | 83% | 10% | 23%
Cc1nc(C)c(-c2ccc(C(=O)c3ccc(Cl)cc3)cc2)c(O)c1Cl | 98% | 95% | 0%
Cn1cncc1-c1ccc2ncnc(Nc3ccc(OCc4ccccc4)cc3)c2c1 | 100% | 99% | 4%
Cc1noc(C)c1-c1cccc(CNCc2cccc(-c3csc(-c4nc5ccccc5[nH]4)c3)c2)c1.O=C(O)C(F)(F)F | 100% | 74% | 32%
Cc1cnc(C(=O)Nc2ccc(-c3cccc(-c4nc5ccccc5[nH]4)c3)cc2)cn1 | 93% | 8% | 77%
O=C(Nc1cccc(CN2CCN(C(=O)c3ccccc3)CC2)c1)c1ccco1.O=C(O)C(F)(F)F | 95% | 42% | 6%
O=C(Nc1cccc(C(F)(F)F)c1)Nc1cc(F)c(F)cc1Cl | 83% | 98% | 0%
COCCCNC(=O)C1CCN(C(c2ccc(Cl)cc2)c2ccc(Cl)cc2)CC1 | 91% | 63% | 5%
CCOC(=O)CN(c1ccc(Br)cc1OCCOc1cc(Br)ccc1N(CC(=O)OCC)C(C)C(=O)OCC)C(C)C(=O)OCC (configuration not stated) | 94% | 6% | 0%
COc1ccc(-c2nc(NC(=O)COc3ccc(C(C)=O)cc3)sc2C)cc1 | 98% | 58% | 0%
Cc1ccc(Nc2nc(N/N=C/c3cc4c(cc3Br)OCO4)nc(Nc3ccc([N+](=O)[O-])cc3)n2)cc1C | 100% | 89% | 23%
O=C(NCCN1CCC(c2ncc(-c3ccccc3)o2)CC1)c1ccc(NC(=O)c2ccc(Cl)cc2)cc1 | 100% | 80% | 32%
CCOC(=O)c1c[nH]c2c(sc3cc(OC)ccc32)c1=O | 96% | 93% | 0%
CN1CCC(COc2ccc(CN3CCC(NC(=O)c4cccc(Cl)c4)CC3)cc2)CC1.O=C(O)C(F)(F)F | 94% | 13% | 16%
